Bioassay records: PubChem BioAssay, National Center for Advancing Translational Sciences (NCATS)
Rows were chosen to be rich in hits. Some 17% of all compounds tested hit in one or more screens of this group.
ClpP mod: qHTS Assay for Activators of ClpP | Potency, µM (doses to about 57.5 µM), for the others: top-dose activity change, negative = active | AID 651965, 2013 | purified B. subtilis ClpP, FRET peptide cleavage, 20 min | ATP-dependent Clp protease proteolytic subunit (Bacillus subtilis (strain 168)), P80244 | 340,000 compounds, 1.9% hits; active means well fitted falling curve with a large enough effect; inconclusive means small, poorly fitted or top-dose-only effect; inactive means no such curve, though single readings can be large or run the other way; further: the source files actives as falling curves though it sought activators and does not explain the sign; nearly all actives have a fitted effect of over 65% in size
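FRET quenching reversal measured ClpP activation: 10 microg/mL B. subtilis ClpP at pH 8 with the FRET-FV decapeptide, read at 430 nm after 320 nm excitation. The 20-min minus 0-min signal was scaled between DMSO/no-enzyme wells and ADEP (5.8 microM final).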
DT40 TDP1 CPT: qHTS for Inhibitors of human tyrosyl-DNA phosphodiesterase 1 (TDP1): qHTS in cells in presence of CPT; chicken DT40 Tdp1-/-;hTDP1 cells + 20 nM CPT, ATP luminescence, 48 h; Potency, µM (doses to about 46.2 µM), inactives show at the highest dose activity change, negative = growth inhibition, hits mostly inhibitors; 420,000 compounds, 12% hits; further: on the % scale 0 is the no-effect control and ±100 the full control effect; nearly all actives have a fitted effect of over 55% in size
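Chicken DT40 Tdp1-/- cells complemented with human TDP1, 400 cells/well, exposed to compounds plus 20 nM camptothecin for at least 48 h at 37 C; viability read as ATP content by CellTiter-Glo luminescence.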
DT40 TDP1 no CPT: qHTS for Inhibitors of human tyrosyl-DNA phosphodiesterase 1 (TDP1): qHTS in cells in absence of CPT. DT40 Tdp1-/- hTDP1 cells, no CPT, ATP luminescence, 48 h. Potency, µM (doses to about 46.2 µM), inactives show top-dose activity change, negative = growth inhibition, actives largely listed as inhibitors. 420,000 compounds, 15% hits; further: on the % scale 0 is the no-effect control and ±100 the full control effect; nearly all actives have a fitted effect of over 55% in size
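A cellular qHTS used chicken DT40 cells lacking endogenous Tdp1 but carrying stably transfected human TDP1. Compounds were applied without camptothecin, and cell growth kinetics were judged by ATP-dependent luminescence after ≥48 hr.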
TDP1 block: qHTS Assay for Inhibitors of Tyrosyl-DNA Phosphodiesterase (TDP1). Potency, µM (doses to about 130 µM), for the others: at the top dose activity change, negative = inhibition, hits mostly inhibitors. 350,000 compounds, 0.28% hits. AID 485290, 2010. Tyrosyl-DNA phosphodiesterase 1 (Homo sapiens), Q9NUW8. recombinant TDP1, AlphaScreen DNA substrate cleavage; further: on the % scale 0 is the no-effect control and ±100 the full control effect; nearly all actives have a fitted effect of over 40% in size
Target sequence (Q9NUW8 whole entry, looked up): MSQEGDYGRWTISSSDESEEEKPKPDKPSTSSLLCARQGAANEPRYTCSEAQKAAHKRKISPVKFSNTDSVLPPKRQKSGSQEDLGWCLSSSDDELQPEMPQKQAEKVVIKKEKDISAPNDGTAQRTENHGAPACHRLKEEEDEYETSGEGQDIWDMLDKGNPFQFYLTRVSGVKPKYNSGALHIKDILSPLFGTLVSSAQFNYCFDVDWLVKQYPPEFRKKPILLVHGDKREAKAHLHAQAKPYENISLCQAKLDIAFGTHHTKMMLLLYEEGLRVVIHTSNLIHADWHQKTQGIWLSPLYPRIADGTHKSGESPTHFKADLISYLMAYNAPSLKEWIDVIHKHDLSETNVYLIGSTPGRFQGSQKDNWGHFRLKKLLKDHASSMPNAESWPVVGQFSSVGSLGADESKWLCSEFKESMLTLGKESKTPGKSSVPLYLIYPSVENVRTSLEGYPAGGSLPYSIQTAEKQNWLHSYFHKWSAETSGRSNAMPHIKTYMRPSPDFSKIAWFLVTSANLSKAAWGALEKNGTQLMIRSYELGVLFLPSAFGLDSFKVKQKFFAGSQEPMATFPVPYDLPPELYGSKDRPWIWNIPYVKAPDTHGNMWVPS
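Tdp1 1 nM final; 15 min RT w/ cpd; substrate 15 nM, 5 min; beads 10 ug/ml, 10 min; AlphaScreen read. Neg ctrl: no enzyme.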
* = called active by the depositor; [ ] = remark or other dose. Unless noted, the call rests on the fitted dose curve; in most records, active means well fitted curve in the direction sought with a large enough effect; inconclusive means small, poorly fitted or top-dose-only effect, or another doubt; inactive means no such curve, though single readings can be large; an effect the other way counts as inactive or inconclusive. Potency means the concentration at half of the fitted maximal effect.

What do the screens show for `COc1ccc(CCNC(=O)C2=C(C)C(=O)OC23CCCCC3)c(OC)c1`?
ClpP mod: -4%; DT40 TDP1 CPT: inconclusive; DT40 TDP1 no CPT: inconclusive; TDP1 block: 6%

Results for COc1ccccc1C(=O)NC(=S)Nc1ccccc1N1CCCC1 ?
TDP1 block: 11%

How did CN(C(=O)c1cccc(NC(=O)Cc2ccc(NC(=O)C3CCN(C(=O)CCc4ccccc4)CC3)cc2)c1)C1CCC1 do in these assays?
ClpP mod: 2%; DT40 TDP1 CPT: 13µM*; DT40 TDP1 no CPT: 13µM*

Results for CCOc1ccc(C(=O)Nc2ccc(C(=O)OCc3cc(=O)n4c(C)csc4n3)cc2)cc1 ?
ClpP mod: -2%; DT40 TDP1 CPT: inconclusive; DT40 TDP1 no CPT: 16µM*; TDP1 block: -14%

Results for CC(C)(C)OC(=O)N1CCC(c2c(C(=O)N3CCN(c4ccccc4F)CC3)cnn2-c2ccccc2Cl)CC1 ?
ClpP mod: 1%; DT40 TDP1 CPT: 18µM*; DT40 TDP1 no CPT: 16µM*; TDP1 block: 1%

What do the screens show for `O=C(NNC(=O)c1cc(-c2cccnc2)nc2ccccc12)Nc1ccc(Cl)cc1`?
ClpP mod: -1%; DT40 TDP1 CPT: inconclusive; DT40 TDP1 no CPT: inconclusive; TDP1 block: -5%

Results for CCn1nc(C)cc1C(=O)NCC1CCC2(CCN(Cc3ccccc3F)CC2)O1 (stereo not drawn) ?
DT40 TDP1 CPT: -12%[9.04 µM]; DT40 TDP1 no CPT: inconclusive

Results for CCN1/C(=C/C=C/C=C/C=C/c2sc3ccccc3[n+]2CC)Sc2ccccc21 ?
ClpP mod: -1%; DT40 TDP1 CPT: 0.52µM*; DT40 TDP1 no CPT: 0.23µM*

Results for Cc1ccc(C(=O)NNC(=O)C2CCN(S(=O)(=O)c3ccc(Cl)cc3)CC2)cc1 ?
ClpP mod: -3%; DT40 TDP1 CPT: -11%; DT40 TDP1 no CPT: -6%; TDP1 block: 5%

How did Cc1cccc(N/N=C(\C=N\N)C(=O)c2ccc(Br)cc2)c1 do in these assays?
TDP1 block: 6%

How did c1ccc2c(CCNc3ncnc4nc[nH]c34)cccc2c1 do in these assays?
ClpP mod: -5%; DT40 TDP1 CPT: 23µM*; DT40 TDP1 no CPT: 18µM*; TDP1 block: 3%

Results for COC(=O)C(CCSC)NC(=O)C1CCN(c2ncnc3c2nc2n3CCCCC2)CC1 (stereo not drawn) ?
ClpP mod: 0%; DT40 TDP1 CPT: -3%; DT40 TDP1 no CPT: -17%; TDP1 block: -4%

What do the screens show for `Cc1[nH]c2ccc(C(=O)NC3CCC(C)CC3)cc2c1C` (stereo not drawn)?
ClpP mod: -12%; DT40 TDP1 CPT: inconclusive; DT40 TDP1 no CPT: 12µM*; TDP1 block: 8%

What do the screens show for `CC1=C(c2ccc(C)cc2)S(=O)(=O)N(Cc2ccc(C(=O)Nc3ccccc3C)cc2)C1=O`?
ClpP mod: -3%; DT40 TDP1 CPT: 7.3µM*; DT40 TDP1 no CPT: 8.2µM*; TDP1 block: 8%

Results for Cc1ccc(NC(=O)Cn2c(=O)n(CCCCC(=O)NCc3ccccc3Cl)c(=O)c3ccccc32)cc1 ?
ClpP mod: -2%; DT40 TDP1 CPT: inconclusive; DT40 TDP1 no CPT: 23µM*; TDP1 block: 4%

Results for COc1ccc(NC(=O)C2(C)CCN2CCOc2ccccc2)cc1OC (stereo not drawn) ?
ClpP mod: 0%; DT40 TDP1 CPT: inconclusive; DT40 TDP1 no CPT: inconclusive

How did CCOC(=O)c1c(C)[nH]c(C)c1S(=O)(=O)NCC(=O)N(C)c1ccc(C)c(C)c1 do in these assays?
ClpP mod: -1%; DT40 TDP1 CPT: inconclusive; DT40 TDP1 no CPT: inconclusive; TDP1 block: 0%

Results for O=C(Nc1ccc(C(=O)N2CCCC2)cc1)c1ccccc1Br ?
ClpP mod: -2%; DT40 TDP1 CPT: -8%; DT40 TDP1 no CPT: -5%; TDP1 block: 1%

What do the screens show for `CC(C)CC(=O)C1CCCN(C(=O)c2ccc3oc(Cc4ccccc4)nc3c2)C1` (stereo not drawn)?
ClpP mod: 0%; DT40 TDP1 CPT: 23µM*; DT40 TDP1 no CPT: 23µM*; TDP1 block: 2%

What do the screens show for `O=C(CSc1ncc(-c2ccccc2)[nH]1)Nc1cccc(Br)c1`?
ClpP mod: -5%; DT40 TDP1 CPT: 23µM*; DT40 TDP1 no CPT: inconclusive; TDP1 block: 10%

Results for OC(c1cccnc1)c1ccc2c(c1)CN(Cc1cccc3c1OCO3)CCO2 (stereo not drawn) ?
DT40 TDP1 CPT: 0%[9.04 µM]; DT40 TDP1 no CPT: -19%

Results for COC(=O)c1cc(NC(=O)CN(c2ccc(OC)cc2)S(=O)(=O)c2ccc(F)cc2)ccc1Cl ?
ClpP mod: 0%; DT40 TDP1 CPT: 18µM*; DT40 TDP1 no CPT: 18µM*; TDP1 block: 7%

What do the screens show for `O=C(c1ccc(Nc2nccc(-c3cc4ccccc4s3)n2)cc1)N1CCC(N2CCCC2)CC1`?
TDP1 block: 19%

Results for Cc1ccc2oc(=O)c(/C=C(\O)c3sc(C)nc3C)nc2c1 ?
ClpP mod: 1%; DT40 TDP1 CPT: inconclusive; DT40 TDP1 no CPT: 23µM*; TDP1 block: 1%

Results for C[C@@H]1CN([C@H](C)CO)C(=O)CCCn2cc(nn2)CO[C@H]1CN(C)S(=O)(=O)c1cccs1 ?
ClpP mod: 0%; DT40 TDP1 CPT: -8%; DT40 TDP1 no CPT: -5%

Results for CNC(=O)[C@H](C)[C@H]1C[C@]1(C)[C@H](NC(=O)OCc1ccccc1)c1ccccc1 ?
TDP1 block: 9%

How did CC1(Cc2cccc(F)c2)C(=O)Nc2ccc(-c3cccnc3)cc21 (stereo not drawn) do in these assays?
ClpP mod: -5%; DT40 TDP1 CPT: 12µM*; DT40 TDP1 no CPT: 10µM*

How did Cc1ccc2nc(-c3ccc(F)cc3)c(Cc3ccccc3C(F)(F)F)n2c1 do in these assays?
ClpP mod: -25%; DT40 TDP1 CPT: inconclusive; DT40 TDP1 no CPT: inconclusive

Results for Cc1ccc(OCCC(=O)Nc2ccc(F)c(Cl)c2)cc1 ?
ClpP mod: -2%; DT40 TDP1 CPT: -25%; DT40 TDP1 no CPT: 1%; TDP1 block: 0%

Results for CCOc1cc(CNCCCN2CCOCC2)ccc1OCC(=O)NC(C)(C)C ?
DT40 TDP1 CPT: 1%; DT40 TDP1 no CPT: 1%; TDP1 block: -6%

How did CCOc1ccc(Nc2cc(=O)oc3ccccc23)cc1 do in these assays?
ClpP mod: 22%; DT40 TDP1 CPT: 10µM*; DT40 TDP1 no CPT: 18µM*; TDP1 block: -12%
